Consider 3 compounds from PubChem BioAssay (EPA / NIEHS).

Molecules are shown by their SMILES. Active and inactive are the calls of the source. The calls were made as follows: active = hit-call score of the fitted dose curve at least 0.9, where 1 is the maximum; inactive = score below 0.9.

Read-out in experiment [1]: Interleukin-1 alpha (IL1a), IL1A (gene 3552)
The experiment can be described thus: BSK_KF3CT_IL1a: BioMAP Diversity Plus: KF3CT Assay for Interleukin-1 alpha (IL1a) Biomarker Activity (AID 2283070). To be noted: primary human keratinocytes with fibroblasts; actives raise or lower the signal. Put shortly:
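Readout is IL-1a level by ELISA, compared bidirectionally with DMSO as baseline. Cells: human keratinocytes co-cultured with foreskin fibroblasts, harvested 24 h post-dose.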

Read-out in experiment [2]: TIMP metallopeptidase inhibitor 2 (TIMP2), TIMP2 (gene 7077)
The experiment can be described thus: BSK_KF3CT_TIMP2: BioMAP Diversity Plus: KF3CT Assay for TIMP metallopeptidase inhibitor 2 (TIMP2) Biomarker Activity (AID 2283071). To be noted: primary human keratinocytes with fibroblasts; actives raise or lower the signal. A digest of the protocol: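 ELISA readout of TIMP-2 in keratinocyte plus foreskin fibroblast co-cultures (human skin primary cells), 24 h post-dose. Gain or loss of signal fitted relative to DMSO.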

Read-out in experiment [3]: Transforming growth factor beta 1 (TGFb1), TGFB1 (gene 7040)
The experiment is described as follows: BSK_KF3CT_TGFb1: BioMAP Diversity Plus: KF3CT Assay for Transforming growth factor beta 1 (TGFb1) Biomarker Activity (AID 2283072). To be noted: primary human keratinocytes with fibroblasts; actives raise or lower the signal. A digest of the protocol:
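Read-out: ELISA for TGF-b1 in keratinocyte/foreskin fibroblast human skin co-culture, 24 h after dosing; bidirectional curve fit vs DMSO baseline; gain or loss of signal scored.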

Read-out in experiment [4]: C-C motif chemokine 2 (Homo sapiens) (UniProt P13500)
The experiment can be described thus: BSK_KF3CT_MCP1: BioMAP Diversity Plus: KF3CT Assay for Monocyte Chemoattractant Protein 1 (MCP1/CCL2) Biomarker Activity (AID 2283073). To be noted: primary human keratinocytes with fibroblasts; actives raise or lower the signal. A digest of the protocol:
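KF3CT skin co-culture (keratinocytes/foreskin fibroblasts), 24 h post-dose; MCP-1 by ELISA; gain/loss of signal fit bidirectionally vs DMSO baseline.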

Read-out in experiment [5]: Matrix Metallopeptidase 9 (MMP9), MMP9 (gene 4318)
The experiment can be described thus: BSK_KF3CT_MMP9: BioMAP Diversity Plus: KF3CT Assay for Matrix Metallopeptidase 9 (MMP9) Biomarker Activity (AID 2283074).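 As to AC50: MMP9 protein level quantified by ELISA in the co-culture.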 To be noted: primary human keratinocytes with fibroblasts; actives raise or lower the signal. Put shortly:
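Values come from bidirectional fitting relative to DMSO of MMP-9 levels, which were measured by ELISA. Measurements were taken 24 h after chemical dosing of a keratinocyte and foreskin fibroblast co-culture.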

Read-out in experiment [6]: urokinase plasminogen activator (uPA), PLAU (gene 5328)
The experiment can be described thus: BSK_KF3CT_uPA: BioMAP Diversity Plus: KF3CT Assay for urokinase plasminogen activator (uPA) Biomarker Activity (AID 2283075). To be noted: primary human keratinocytes with fibroblasts; actives raise or lower the signal. A digest of the protocol: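 Values derive from bidirectional fitting against DMSO controls. Keratinocyte/foreskin fibroblast co-cultures received chemical; 24 h later uPA was detected by ELISA, with SRB total-protein staining in parallel wells for overt cytotoxicity.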

Read-out in experiment [7]: CD40, CD40 (gene 958)
The experiment is described as follows: BSK_LPS_CD40: BioMAP Diversity Plus: LPS Assay for CD40 Biomarker Activity (AID 2283076). To be noted: primary human HUVEC with PBMC; actives raise or lower the signal. Put shortly:
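ELISA readout of CD40 in HUVEC/PBMC co-culture (BSK_LPS system), 24 h post-dosing; bidirectional curve fit, DMSO baseline; parallel SRB total-protein staining for cytotoxicity.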

Read-out in experiment [8]: E-selectin (Homo sapiens) (UniProt P16581)
The experiment can be described thus: BSK_LPS_Eselectin: BioMAP Diversity Plus: LPS Assay for Eselectin Biomarker Activity (AID 2283077). To be noted: primary human HUVEC with PBMC; actives raise or lower the signal. Put shortly: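 ELISA readout of E-selectin, 24 h post-dose, HUVEC + PBMC co-culture (LPS system). Gain or loss of signal vs DMSO baseline, bidirectional fit.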

Read-out in experiment [9]: Interleukin-8 (IL8), CXCL8 (gene 3576)
The experiment can be described thus: BSK_LPS_IL8: BioMAP Diversity Plus: LPS Assay for Interleukin-8 (IL8) Biomarker Activity (AID 2283078). To be noted: primary human HUVEC with PBMC; actives raise or lower the signal. A digest of the protocol: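 HUVEC + PBMC co-culture, LPS-activated; test chemicals dosed, IL-8 read by ELISA at 24 h. Bidirectional curve fit vs DMSO baseline (gain or loss of signal).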

Experiment [10] is described as follows: BSK_LPS_SRB: Viability Assessment in the BioMAP Diversity Plus: LPS Assay (AID 2283079).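 Also: total protein by sulforhodamine B absorbance as a cytotoxicity measure; measured one day after compound addition; fitted in both directions against DMSO so loss or gain of signal counts.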 To be noted: primary human HUVEC with PBMC. A digest of the protocol: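 HUVEC + PBMC co-culture, LPS-stimulated; compound 24 h. 10% TCA fix, 0.1% SRB stain, A560. Bidirectional fit vs DMSO.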
Read-out in experiment [11]: Interleukin-1 alpha (IL1a), IL1A (gene 3552)
The experiment is described as follows: BSK_LPS_IL1a: BioMAP Diversity Plus: LPS Assay for Interleukin-1 alpha (IL1a) Biomarker Activity (AID 2283080). To be noted: primary human HUVEC with PBMC; actives raise or lower the signal. Put shortly:
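HUVEC/PBMC co-culture, LPS system; 24 h after dosing; IL-1a by ELISA; gain or loss of signal fitted bidirectionally vs DMSO baseline.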

Read-out in experiment [12]: Monocyte Chemoattractant Protein-1 (MCP1), CCL2 (gene 6347)
The experiment is described as follows: BSK_LPS_MCP1: BioMAP Diversity Plus: LPS Assay for Monocyte Chemoattractant Protein-1 (MCP1) Biomarker Activity (AID 2283081).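 As to AC50: secreted MCP-1 protein quantified by ELISA in culture supernatant.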 To be noted: primary human HUVEC with PBMC; actives raise or lower the signal. Put shortly:
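ELISA read-out of MCP-1 after 24 h chemical dosing of a human umbilical vein endothelial cell/peripheral blood mononuclear cell co-culture stimulated with LPS. Gain or loss of signal fitted relative to DMSO controls.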

The nature of experiment [13]: BSK_LPS_PGE2: BioMAP Diversity Plus: LPS Assay for Prostaglandin E2 (PGE2) Biomarker Activity (AID 2283082).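 As to AC50: secreted prostaglandin E2 measured by ELISA in LPS-stimulated co-culture.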 To be noted: primary human HUVEC with PBMC; actives raise or lower the signal. A digest of the protocol: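 ELISA read-out of PGE2 from human umbilical vein endothelial cells co-cultured with peripheral blood mononuclear cells under LPS, 24 h post-dose. Gain or loss of signal scored relative to DMSO baseline.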

Read-out in experiment [14]: Macrophage colony-stimulating factor (MCSF), CSF1 (gene 1435)
The experiment is described as follows: BSK_LPS_MCSF: BioMAP Diversity Plus: LPS Assay for Macrophage colony-stimulating factor (MCSF) Biomarker Activity (AID 2283083). To be noted: primary human HUVEC with PBMC; actives raise or lower the signal. Put shortly: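 HUVEC + PBMC co-culture (human primary), 24 h post-dose; M-CSF by ELISA; gain/loss of signal fitted bidirectionally vs DMSO baseline.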

Read-out in experiment [15]: Tissue Factor, F3 (gene 2152)
The experiment can be described thus: BSK_LPS_TissueFactor: BioMAP Diversity Plus: LPS Assay for Tissue Factor Biomarker Activity (AID 2283084). To be noted: primary human HUVEC with PBMC; actives raise or lower the signal. A digest of the protocol: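 HUVEC/PBMC co-culture, LPS-activated; CD142 ELISA read 24 h post-dose; bidirectional curve fit vs DMSO negative control.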

Read-out in experiment [16]: Tumor necrosis factor (Homo sapiens) (UniProt P01375)
The experiment is described as follows: BSK_LPS_TNFa: BioMAP Diversity Plus: LPS Assay for Tumour Necrosis Factor alpha (TNFa) Biomarker Activity (AID 2283085).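 As to AC50: TNFa protein level quantified by ELISA in the co-culture.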 To be noted: primary human HUVEC with PBMC; actives raise or lower the signal. A digest of the protocol: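 HUVEC/PBMC co-culture, LPS-stimulated; 24 h post-dose; TNFa by ELISA; gain or loss of signal fitted bidirectionally vs DMSO baseline.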

Read-out in experiment [17]: Vascular cell adhesion molecule 1 (VCAM1), VCAM1 (gene 7412)
The experiment can be described thus: BSK_LPS_VCAM1: BioMAP Diversity Plus: LPS Assay for Vascular cell adhesion molecule 1 (VCAM1) Biomarker Activity (AID 2283086). To be noted: primary human HUVEC with PBMC; actives raise or lower the signal. A digest of the protocol: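 ELISA read-out of VCAM-1 at 24 h post-dosing in an LPS-driven HUVEC/PBMC primary human co-culture; gain or loss of signal fitted bidirectionally against DMSO baseline. Cytotoxicity tracked in parallel cultures by SRB total-protein staining.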

Read-out in a further experiment: CD38, CD38 (gene 952)
The experiment is described as follows: BSK_SAg_CD38: BioMAP Diversity Plus: SAg Assay for CD38 Biomarker Activity (AID 2283087). To be noted: primary human HUVEC with PBMC; actives raise or lower the signal. A digest of the protocol: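 Measures CD38 on a human endothelial/PBMC co-culture driven by SEB and TSST-1, 24 h after compound exposure, using ELISA with fluorescence detection; DMSO defines baseline for bidirectional curve fitting.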

Read-out in experiment [18]: CD40, CD40 (gene 958)
The experiment is described as follows: BSK_SAg_CD40: BioMAP Diversity Plus: SAg Assay for CD40 Biomarker Activity (AID 2283088). To be noted: primary human HUVEC with PBMC; actives raise or lower the signal. Put shortly:
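HUVEC/PBMC co-culture, 24 h post-dose; CD40 by ELISA, fluorescence intensity; bidirectional fit vs DMSO negative control.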

Read-out in the next experiment: CD69, CD69 (gene 969)
The experiment is described as follows: BSK_SAg_CD69: BioMAP Diversity Plus: SAg Assay for CD69 Biomarker Activity (AID 2283089).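 As to AC50: cell surface CD69 protein quantified by ELISA with fluorescence detection.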 To be noted: primary human HUVEC with PBMC; actives raise or lower the signal. A digest of the protocol:
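HUVEC co-cultured with PBMC were dosed with chemical, and CD69 was measured by ELISA with fluorescence read-out 24 h later. Bidirectional curve fitting used DMSO as negative control and activity baseline.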

Chain of E-selectin (Homo sapiens) (P16581 whole entry, looked up): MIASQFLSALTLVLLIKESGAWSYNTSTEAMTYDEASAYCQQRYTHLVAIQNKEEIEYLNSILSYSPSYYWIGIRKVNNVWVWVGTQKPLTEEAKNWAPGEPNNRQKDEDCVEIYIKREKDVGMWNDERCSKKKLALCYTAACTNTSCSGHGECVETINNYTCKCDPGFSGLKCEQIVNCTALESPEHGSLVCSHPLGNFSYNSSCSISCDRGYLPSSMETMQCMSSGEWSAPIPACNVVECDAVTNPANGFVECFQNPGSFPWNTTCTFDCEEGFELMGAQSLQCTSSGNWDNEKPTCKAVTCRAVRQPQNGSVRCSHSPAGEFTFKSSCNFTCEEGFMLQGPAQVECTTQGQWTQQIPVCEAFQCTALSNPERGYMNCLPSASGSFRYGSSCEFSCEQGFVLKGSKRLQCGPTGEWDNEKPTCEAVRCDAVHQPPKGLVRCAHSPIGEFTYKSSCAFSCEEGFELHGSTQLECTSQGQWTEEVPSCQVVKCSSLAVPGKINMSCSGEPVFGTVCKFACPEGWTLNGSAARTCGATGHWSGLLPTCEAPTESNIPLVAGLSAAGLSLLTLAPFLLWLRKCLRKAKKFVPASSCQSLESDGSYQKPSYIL
Chain of Tumor necrosis factor (Homo sapiens) (P01375 whole entry, looked up): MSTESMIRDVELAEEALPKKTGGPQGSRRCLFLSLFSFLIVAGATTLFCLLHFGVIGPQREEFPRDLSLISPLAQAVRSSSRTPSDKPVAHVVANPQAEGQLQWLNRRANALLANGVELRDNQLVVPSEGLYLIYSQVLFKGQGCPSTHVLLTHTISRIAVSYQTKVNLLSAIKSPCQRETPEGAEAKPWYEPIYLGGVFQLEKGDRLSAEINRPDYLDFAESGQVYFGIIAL

As to `N#CSCSC#N`, the concentration at half-maximal activity (AC50) was 8.09 µM (active) in experiment [1]; 5.72 µM (active) in experiment [2]; 5.17 µM (active) in experiment [3]; 5.31 µM (active) in experiment [4]; 6.04 µM (active) in experiment [5]; 6.91 µM (active) in experiment [6]. For the same compound, the AC50 was 5.33 µM (active) with CD40, CD40 (gene 958) [7]; 6.28 µM (active) in experiment [8]; 5.94 µM (active) in experiment [9]; 5.37 µM (active) in experiment [10]; 5.46 µM (active) in experiment [11]; 10.6 µM (active) in experiment [12]. The AC50 was 5.66 µM (active) in experiment [13]; 5.23 µM (active) in [14]; 3.89 µM (active) in experiment [16]; 5.56 µM (active) in experiment [17]; 5.28 µM (active) with CD38, CD38 (gene 952); 7.73 µM (active) in the experiment with CD40, CD40 (gene 958) [18]. In addition, the AC50 with CD69, CD69 (gene 969) was 7.16 µM (active). In [15], the result was inactive.
Take `CCOP(=O)(SC(C)CC)N1CCSC1=O` (centres undefined): the result in [1], in experiment [2], in experiment [3], in [4], in experiment [5] and in experiment [6] was inactive. In addition, the outcome was “inactive” with CD40, CD40 (gene 958) [7]; “inactive” in experiment [8]; “inactive” in experiment [9]; “inactive” in [10]; “inactive” in experiment [11]; “inactive” in experiment [12]. Further, the outcome in experiment [13] was “inactive”; in [14], “inactive”; in experiment [15] it was “inactive”; in experiment [16], “inactive”; in [17], “inactive”; with CD38, CD38 (gene 952), “inactive”. For the same compound, the outcome with CD40, CD40 (gene 958) [18] was “inactive”; in the experiment with CD69, CD69 (gene 969), “inactive”.
As to `O=c1ccc(=O)[nH][nH]1`, the outcome in [1], in experiment [2], in experiment [3], in [4], in [5] and in experiment [6] was inactive. Also, the outcome with CD40, CD40 (gene 958) [7] is “inactive”; in experiment [8] it was “inactive”; in [9], “inactive”; in experiment [10] it was “inactive”; in [11], “inactive”; in experiment [12], “inactive”. The outcome is “inactive” in [13]; “inactive” in experiment [14]; “inactive” in [15]; “inactive” in experiment [16]; “inactive” in experiment [17]; “inactive” with CD38, CD38 (gene 952). Moreover, the outcome with CD69, CD69 (gene 969) was inactive.

For orientation: AC50 means the concentration giving half of the maximal activity seen.
